This is a sample that favours compounds with a hit; in the whole collection about 6.2% have one here.
FMDV antiviral – High Throughput Screening for Foot and Mouth Disease Virus Antivirals | FMDV antiviral cell-based qHTS | Potency, µM (series often up to 57.9 µM), inactives show top-dose activity change, negative = inhibition, actives largely listed as inhibitors | actives 1.2% (n = 410,000); calls by dose curve; tested in HEK293T cells; note: read-out not given here; potency is the fitted concentration of half-maximal effect; nearly all actives have a fitted effect of over 45% in size
HCMV antiviral – qHTS Assay for inhibitors of the human cytomegalovirus (HCMV) | HFF cells, HCMV-luciferase reporter, 72 h; hits give low values | activity change, negative = inhibition, % at 57.5 µM | actives 4.5% (n = 410,000) | AID 1259415, 2018; in the data active = activity change below about -60%; inconclusive = no clear call, values can overlap the other calls; inactive = above about -39%
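Cell-based, HFFs, 1000 cells/well, 16 h 37C; cpds in DMSO + HCMV-luc, MOI 1 PFU/cell; 72 h 37C; OneGlo luminescence after 5 min RT; norm. to buffer vs Salinomycin 10uM.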
MARV entry inh – qHTS for inhibitors of binding or entry into cells for Marburg Virus; Marburg virus pseudotyped entry inhibition, cell reporter; Potency, µM (titrated, usually from 37.8 µM), for the others: at the highest dose activity change, negative = inhibition, hits mostly inhibitors; actives 1.8% (n = 300,000); AID 540276, 2011; calls by dose curve; tested in HEK293 cells; note: potency is the fitted concentration of half-maximal effect
LASV entry inh – qHTS for Inhibitors of binding or entry into cells for Lassa Virus; Potency, µM (top dose mostly 37.9 µM), for the others: top-dose activity change, negative = inhibition, usual class: inhibitors; Lassa virus pseudotype entry inhibition, cell reporter; AID 540256, 2011; actives 1.2% (n = 300,000); calls by dose curve; tested in HEK293 cells; note: potency is the fitted concentration of half-maximal effect; nearly all actives have a fitted effect of over 50% in size
The depositor's hits bear a star; [ ] = another dose, or the depositor's remark. % is set by controls: 0 for no effect and ±100 for the full control effect.

How did Cc1ccc2cc(CNC(C)CO)c(N3CCC(O)CC3)nc2c1 (stereo unspecified) do in these assays?
FMDV antiviral: 9.7%

What do the screens show for `Cc1cccc(NCC(=O)N/N=C\c2cccc(Oc3ccccc3)c2)c1`?
FMDV antiviral: inconclusive; HCMV antiviral: -67.2*; MARV entry inh: inconclusive; LASV entry inh: inconclusive

What do the screens show for `CCOc1ccc(-n2c(C)c(C(=O)O)c3cc(OC)ccc32)cc1`?
FMDV antiviral: -2.0%; HCMV antiviral: inconclusive; MARV entry inh: 6.31µM*; LASV entry inh: inconclusive

Results for CCc1nnc(NC(=O)c2nc(Cl)ccc2Cl)s1 ?
FMDV antiviral: -12.1%; HCMV antiviral: -6.7

How did CCc1cc(OCCN(C)C)ccc1Cl do in these assays?
FMDV antiviral: -1.5%; HCMV antiviral: 20.7; MARV entry inh: -5.9%[46.1 µM]

Results for COc1ncc2nc(-c3cc(F)cc(F)c3)c(=O)n(C)c2n1 ?
FMDV antiviral: -14.4%

Results for CCOC(=O)c1c(NC(=O)CSc2nnc(-c3c[nH]c4ccccc34)n2CCOC)sc2c1CCCCC2 ?
FMDV antiviral: inconclusive; HCMV antiviral: -66.7*; MARV entry inh: inconclusive; LASV entry inh: 23.1µM*

How did CC(C)COc1ccc(C(=O)Nc2sc3c(c2C(=O)O)CC(C)(C)OC3)cc1 do in these assays?
FMDV antiviral: -10.4%; HCMV antiviral: inconclusive; MARV entry inh: 1.26µM*; LASV entry inh: inconclusive

Results for Cc1cccc(C(=O)Oc2c(Br)cc(Br)cc2/C=N/NC(=O)c2ccncc2)c1 ?
FMDV antiviral: -8.0%; HCMV antiviral: -71.1*; MARV entry inh: inconclusive; LASV entry inh: 3.5%

How did CC(C)c1ccc(CN(Cc2ccco2)c2cnc(S(C)(=O)=O)nc2C(=O)Nc2ccccc2)cc1 do in these assays?
FMDV antiviral: -25.3%; HCMV antiviral: -8.9; MARV entry inh: inconclusive; LASV entry inh: -23.4%[46.1 µM]

What do the screens show for `COc1cccc(CNC(=O)c2cnn(-c3ncc4c(n3)-c3ccccc3CCC4)c2C)c1OC`?
FMDV antiviral: 43.3%

How did Cc1[nH]n(-c2ccccc2)c(=O)c1C(=O)c1cccc(F)c1 do in these assays?
FMDV antiviral: -12.9%; HCMV antiviral: -36.1; MARV entry inh: 10.3µM*; LASV entry inh: inconclusive

What do the screens show for `CCOc1ncccc1C(=O)OCC(=O)Nc1ccc(-c2nc3ccc(C)cc3s2)cc1`?
FMDV antiviral: -4.6%; HCMV antiviral: -9.0; MARV entry inh: 12.6µM*; LASV entry inh: inconclusive

What do the screens show for `CCN1CCN(c2ncnc3c2cnn3-c2ccc(F)cc2)CC1`?
FMDV antiviral: 36.4%; HCMV antiviral: 66.6; LASV entry inh: inconclusive

How did CN(C)CCCCOc1ccc(F)cc1 do in these assays?
FMDV antiviral: -5.8%; HCMV antiviral: -6.8; MARV entry inh: 0.0%[46.1 µM]; LASV entry inh: 6.1%

What do the screens show for `C[C@H](NC(=O)C[C@@H]1CC[C@H]2[C@@H](COC[C@H](O)CN2Cc2ccc(C(F)(F)F)cc2)O1)c1ccccc1`?
FMDV antiviral: -23.3%; HCMV antiviral: -19.1

How did CN(C)S(=O)(=O)N1CCC(Oc2cccc(C(=O)N3CCCCCC3)c2)CC1 do in these assays?
FMDV antiviral: -17.6%; HCMV antiviral: -13.5; MARV entry inh: inconclusive; LASV entry inh: inconclusive

How did Cc1cc(C)n(S(=O)(=O)/C=C/c2ccccc2)n1 do in these assays?
FMDV antiviral: -28.1%; HCMV antiviral: -67.4*; MARV entry inh: 5.17µM*; LASV entry inh: inconclusive

Results for CCc1ccc(-n2nc3ccc(NC(=O)c4ccc5c(c4)OCO5)cc3n2)cc1 ?
FMDV antiviral: 5.5%; HCMV antiviral: -16.5; MARV entry inh: -16.7%; LASV entry inh: -8.2%

What do the screens show for `Cc1cc(C(=O)CSc2nnnn2C)c(C)n1CCc1ccc(Cl)cc1`?
FMDV antiviral: -20.2%; HCMV antiviral: 37.6; MARV entry inh: -2.6%[46.1 µM]; LASV entry inh: -14.1%

What do the screens show for `COC(=O)N/N=C/c1sc(N2CCCCC2)nc1-c1cccs1`?
FMDV antiviral: 0.1%; HCMV antiviral: -67.9*; MARV entry inh: 1.5%; LASV entry inh: -13.3%

What do the screens show for `Cc1ncc2c(c1CNC(=O)c1cncs1)CCN(C(=O)c1cccc(-c3cccc(F)c3)c1)C2`?
FMDV antiviral: -3.8%

How did CC(=O)c1cccc(S(=O)(=O)N2CCN(CCOc3ccccc3)CC2)c1 do in these assays?
FMDV antiviral: inconclusive; HCMV antiviral: -61.3*

How did O=C(NC1=C(NC2CCS(=O)(=O)C2)C(=O)c2ccccc2C1=O)c1ccccc1 (stereo unspecified) do in these assays?
FMDV antiviral: inconclusive; HCMV antiviral: -99.5*

What do the screens show for `COc1ccc(CNc2ncncc2-c2c(C)noc2C)c(OC)c1`?
FMDV antiviral: -6.7%

Results for CCc1ccc(N2NC(=O)/C(=C/C=C/c3ccco3)C2=O)cc1 ?
FMDV antiviral: -2.5%; HCMV antiviral: 5.5; MARV entry inh: -17.6%; LASV entry inh: -24.5%

Results for COc1nnc(-c2ccc(N3CCOCC3)c(NC(=O)C3CCCCC3)c2)c2ccccc12 ?
FMDV antiviral: inconclusive; HCMV antiviral: inconclusive; MARV entry inh: -13.4%; LASV entry inh: -7.1%

What do the screens show for `N#Cc1c(Nc2ccc(Cl)cc2)s[nH]c1=O`?
FMDV antiviral: 29.0%; HCMV antiviral: -65.8*; MARV entry inh: 0.6%[46.1 µM]; LASV entry inh: 1.1%

What do the screens show for `O=S(=O)(NCC(c1ccco1)N1CCN(c2ccc(F)cc2)CC1)c1ccccc1` (stereo unspecified)?
FMDV antiviral: -24.6%; HCMV antiviral: 6.3; LASV entry inh: inconclusive

How did CC(=O)Nc1cccc(C(=O)/C=C/c2ccc(/C=C/C(=O)c3cccc(NC(C)=O)c3)cc2)c1 do in these assays?
HCMV antiviral: -87.9*

How did CCCCCCc1cc2cc(-c3nnc(-c4ccccc4O)o3)c(=O)oc2cc1O do in these assays?
FMDV antiviral: inconclusive; HCMV antiviral: -104.1*; MARV entry inh: 19.0%; LASV entry inh: -0.9%

What do the screens show for `O=C(Nc1nc(-c2ccc(S(=O)(=O)N3CCCC3)cc2)cs1)c1cccs1`?
FMDV antiviral: inconclusive; HCMV antiviral: -87.0*; MARV entry inh: inconclusive; LASV entry inh: inconclusive

What do the screens show for `COCCCNC(=O)c1oc2c(c1C)-c1nn(Cc3ccc(Cl)cc3)cc1CC2`?
FMDV antiviral: -28.1%; HCMV antiviral: -17.0; LASV entry inh: -12.4%[46.1 µM]

What do the screens show for `O=C1CCC[C@@H]2[C@@H](Cc3ccccc3)[C@H](N3CCN(c4ccccc4)CC3)C[C@@H]3CCN1[C@@H]32`?
FMDV antiviral: 0.0%; HCMV antiviral: -79.7*

How did COC(=O)c1ccc(C2C(C#N)=C(C)NC3=C2C(=O)CC(C)(C)C3)cc1 (stereo unspecified) do in these assays?
FMDV antiviral: -9.1%; HCMV antiviral: 26.1; MARV entry inh: -8.1%; LASV entry inh: -5.9%

What do the screens show for `CCCCc1ccc(NC(=O)Cn2cnc3c2c(=O)n(C)c(=O)n3C)cc1`?
FMDV antiviral: 1.1%; HCMV antiviral: -2.2; LASV entry inh: -4.8%[46.1 µM]

Source: PubChem (National Center for Advancing Translational Sciences (NCATS))
